Assay outcomes as filed in PubChem.
NS1 inh: influenza NS1 inhibition. Potency, µM (titrated, usually from 46.1 µM), for the others: at the top dose activity, positive = more growth. 270,000 compounds, 0.4% hits. AID 2326; further: potency means the concentration at half of the fitted maximal effect; actives are rising curves; nearly all actives have a fitted effect of over 50% in size
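OD600 was taken as the measure of yeast growth restored by compound in an NS1-expressing S. cerevisiae strain. Cells had been washed out of glucose medium and diluted 1:100 into galactose -URA medium, pH 6.0.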
SARS PLpro yeast: inhibitors of SARS-CoV papain-like protease in yeast | S. cerevisiae expressing SARS-CoV PLpro, growth rescue | Potency, µM (titrated, usually from 32.9 µM), inactives show top-dose activity, positive = growth rescue, most hits filed as activators | 330,000 compounds, 0.19% hits | AID 485353; further: potency means the concentration at half of the fitted maximal effect; 0% is about no effect; nearly all actives have a fitted effect of over 55% in size
AMA1-RON2 inh: AMA1-RON2 (P. falciparum) interaction inhibition; AlphaScreen AMA1-biotinylated RON2 peptide binding; Potency, µM (highest dose often 58.2 µM), without a hit: at the top dose activity change, negative = inhibition, hits mostly inhibitors; 360,000 compounds, 0.2% hits; AID 720542; active means well fitted inhibition curve with a large enough effect; inconclusive means small, poorly fitted or top-dose-only effect; inactive means no such curve, though single readings can be large or run the other way;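 further: potency means the concentration at half of the fitted maximal effect; 0% = vehicle wells and -100% = peptide control; nearly all actives have a fitted effect of over 45% in size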
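AMA1 (3D7) with his tag at 25 nM final met compounds first, then biotinylated RON2 peptide at 25 nM; detection used donor plus acceptor beads, 10 µg/mL apiece, read by AlphaScreen after 30 min at room temperature.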
Flu NS1 inh: influenza NS1 function inhibition validation. activity change, negative = inhibition, % at 32.9 µM. AID 492980. influenza NS1 function cell assay, 15-point titration. shares compounds with NS1 inh. 1,400 tested, under 10 active; further: 0% is about no effect
Flu PR8 replic: influenza NS1 inhibitors: inhibition of influenza A/PR/8/34 replication. shares compounds with NS1 inh. virus titer (log TCID50), log10 TCID50 at 5 µM. MDCK infected influenza A/PR/8/34, virus titer TCID50; hits give low values. 95 compounds, 30% hits. AID 504647; call rule not given here
Starred values were filed as active, the others as inactive; [ ] = another dose, or the depositor's remark. Hits are enriched below; roughly 0.65% of the tested compounds scored in any of these assays. Unless noted, the call rests on the fitted dose curve.

Screening CC(=O)c1cccc(OCC(=O)N(C)CC(=O)NCc2ccco2)c1 returned SARS PLpro yeast 4% and AMA1-RON2 inh -6%.
Screening Cc1ccccc1-c1nc(CS(=O)CC(=O)N2CCC3(CC2)OCCO3)c(C)o1 (configuration not stated) returned NS1 inh 1.1µM*, SARS PLpro yeast inconclusive, AMA1-RON2 inh -1%, Flu NS1 inh 5 and Flu PR8 replic 8.3.
`CCCCOc1ccc(S(=O)(=O)NC(=O)C2(C)CCN2C(=O)c2cccc(F)c2)cc1` (configuration not stated) gave AMA1-RON2 inh 14%.
`CCC(=O)Nc1cccc(-c2nc3ncccc3o2)c1C` gave NS1 inh -2%, SARS PLpro yeast -2% and AMA1-RON2 inh 0%.
For Cc1ccc(S(=O)(=O)c2c(C(=O)c3ccccc3)cnc3cc4c(cc23)OCCO4)cc1 the results were NS1 inh 16µM*, SARS PLpro yeast -3%, AMA1-RON2 inh 17%[2.32 µM] and Flu NS1 inh 8.
`COc1cccc(-c2cnc(C(O)c3cc(F)cc(Cl)c3)[nH]2)c1` (configuration not stated) gave AMA1-RON2 inh -1%.
Screening CCOC(=O)/C(C#N)=C\c1cn(C)c2ccccc12 returned NS1 inh -4%, SARS PLpro yeast -1% and AMA1-RON2 inh -13%.
Screening COc1ccccc1C1=CN(Cc2ccccc2)CCC1=O returned SARS PLpro yeast -4% and AMA1-RON2 inh -2%.
For COc1ccc(-c2cc(=Nc3ccc(C)cc3)c3ccccc3o2)cc1 the results were NS1 inh 0%, SARS PLpro yeast -14% and AMA1-RON2 inh -5%.
Nc1ncnc2c1ncn2[C@@H]1O[C@H](CN2CCCS2(=O)=O)[C@@H](O)[C@H]1O was read as SARS PLpro yeast -3% and AMA1-RON2 inh -4%.
`O=C(COc1ccc(S(=O)(=O)N2CCCCC2)cc1)NCc1ccncc1` gave NS1 inh -6%, SARS PLpro yeast 1% and AMA1-RON2 inh 10%.
Screening O=C(Nc1cccc(F)c1)Nc1nnc([C@@H]2O[C@H](CO)[C@@H](O)[C@H]2O)s1 returned AMA1-RON2 inh -3%.
`COc1ccc(CN2CCN(S(=O)(=O)c3ccc(NC(C)=O)cc3)CC2)cc1` gave NS1 inh inconclusive, SARS PLpro yeast 0%, AMA1-RON2 inh inconclusive and Flu NS1 inh 3.
`C/C(=N\NC(=O)c1ccccc1F)c1cccc(NC(=O)c2ccc(C)cc2)c1` gave NS1 inh -3%, SARS PLpro yeast -5% and AMA1-RON2 inh -4%.
For Cc1ccc2nsnc2c1NS(=O)(=O)c1c(C)ccc2nsnc12 the results were NS1 inh -4%, SARS PLpro yeast -10% and AMA1-RON2 inh -7%.
Screening O=c1[nH]c(C2CCCN(S(=O)(=O)c3ccc(F)cc3)C2)nc2c1nnn2Cc1ccc(F)cc1 (configuration not stated) returned NS1 inh inconclusive, SARS PLpro yeast 1%, AMA1-RON2 inh -1% and Flu NS1 inh -5.
`COc1ccc(Br)cc1C1CC(=O)N2CN(C)CSC2=C1C#N` (configuration not stated) gave NS1 inh -42%, SARS PLpro yeast 0% and AMA1-RON2 inh 6%.
Screening COc1ccc([C@H]2[C@H](C(=O)C(C)(C)C)N3N=Cc4ccccc4C3[C@]23N=C(c2ccccc2)OC3=O)cc1 (some centres not stated) returned NS1 inh 2µM*, SARS PLpro yeast -2%, AMA1-RON2 inh -5% and Flu NS1 inh -10.
`CON(C)c1nc(Oc2ccc(=O)[nH]n2)nc(N(C)C)n1` gave NS1 inh inconclusive, SARS PLpro yeast 3%, AMA1-RON2 inh -19% and Flu NS1 inh 26.
Screening COc1ccc(/C=C/C(=O)OCC(=O)NC2CCCC2)cc1OC returned SARS PLpro yeast -7% and AMA1-RON2 inh 0%.
For O=c1cc(O)n(-c2ccccc2F)c(=S)[nH]1 the results were NS1 inh 3.2µM*, SARS PLpro yeast -5%, AMA1-RON2 inh 13% and Flu NS1 inh 21.
Screening Cc1[nH]n(-c2ccccc2)c(=O)c1C(=O)Nc1ccccc1 returned NS1 inh -10%, SARS PLpro yeast 1% and AMA1-RON2 inh -11%.
Cc1nc(C)c(-c2nnc(-c3ccccc3Cl)o2)cc1C(=O)NN was read as NS1 inh 21%, SARS PLpro yeast -1% and AMA1-RON2 inh 85%.
`CS(=O)(=O)N(CC(=O)Nc1ccccc1F)C1CCCCC1` gave NS1 inh 11%, SARS PLpro yeast 1% and AMA1-RON2 inh -2%.
`CCOC(=O)c1ccccc1NC(=O)c1cn(-c2ccc(OC)cc2)c(=O)c2ccccc12` gave NS1 inh -4%, SARS PLpro yeast -13% and AMA1-RON2 inh -5%.
`O=C(OCn1nnc2ccccc2c1=O)c1ccc2ccccc2n1` gave NS1 inh 16µM*, SARS PLpro yeast 6%, AMA1-RON2 inh 22% and Flu NS1 inh -17.
CCN(c1ccc(OC)cc1)S(=O)(=O)c1nnc(NC(=O)COc2ccc(F)cc2)s1 was read as NS1 inh 2%, SARS PLpro yeast 1% and AMA1-RON2 inh 19%.
For CC1CCCC(C)N1CC(O)COCc1ccccc1F (configuration not stated) the results were NS1 inh 0%, SARS PLpro yeast 0% and AMA1-RON2 inh -17%.
NNC(=O)CNC(c1ccccc1)c1cc(Br)ccc1NC(=O)CCN1CCOCC1 (configuration not stated) was read as NS1 inh 10µM*, SARS PLpro yeast 2%, AMA1-RON2 inh 5% and Flu NS1 inh inconclusive.
Screening CC(OC(=O)C1CC1)C(=O)Nc1ncc(Cl)cc1Cl (configuration not stated) returned SARS PLpro yeast 2% and AMA1-RON2 inh -11%.
Screening O=C(NC(=S)Nc1ccccc1N1CCCC1)c1ccc([N+](=O)[O-])cc1 returned NS1 inh 9%, SARS PLpro yeast inconclusive and AMA1-RON2 inh -14%[2.32 µM].
For COc1ccccc1CNC(=S)NCc1ccc(F)cc1 the results were NS1 inh -57%, SARS PLpro yeast 12% and AMA1-RON2 inh -1%.
`O=C(Cn1c(=O)n(CCc2c[nH]c3ccccc23)c(=O)c2cccnc21)Nc1ccccc1F` gave NS1 inh 20%, SARS PLpro yeast 9% and AMA1-RON2 inh -9%.
`COc1ccc(N=C2SC(CC(=O)Nc3ccccc3OC)C(=O)N2Cc2ccco2)cc1` (configuration not stated) gave NS1 inh 10µM*, SARS PLpro yeast -6%, AMA1-RON2 inh 0% and Flu NS1 inh -14.
`COc1ccc(N=c2cc(-c3ccc(O)cc3)oc3ccccc23)cc1` gave NS1 inh -29%, SARS PLpro yeast 11% and AMA1-RON2 inh -29%.
